Over roughly 33,000 sequences, “e-score” has its median near -0.037; the highest 2% begin near 0.34. The full list was thinned out, with the highest values kept by preference.
Target: T1, GST-Rok (full length) (Bacillus subtilis subsp. subtilis str. …, UniProt O34857 1-191)
T1 sequence: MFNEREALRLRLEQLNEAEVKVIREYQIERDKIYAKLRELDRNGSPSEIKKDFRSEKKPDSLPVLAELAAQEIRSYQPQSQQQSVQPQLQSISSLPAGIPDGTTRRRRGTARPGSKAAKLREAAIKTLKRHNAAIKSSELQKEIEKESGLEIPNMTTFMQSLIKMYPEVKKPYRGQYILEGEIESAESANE
Assay: protein binding microarray; Rok is a gene silencer of Bacillus subtilis; high values mean tight binding
Details: protein: recombinant; tags: GST (pTH5325, pDEST15-Magic modified); dsDNA, one strand shown
Summary of the method: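 Each has a 25-mer constant primer and a 35-mer variable part from a de Bruijn sequence of order 10, covering every non-palindromic 8-mer at least 32 times (palindromic 16). Preference for each 8-mer is given as a rank-based, unitless enrichment score (E-score). Its range runs from 0.5 (most favored) to −0.5 (most disfavored).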

| Sequence | binding signal [E-score] |
| --- | --- |
| CAGTACTA | 0.279 |
| GACTAATA | 0.225 |
| GTAACTAA | 0.304 |
| AGCTACCA | 0.358 |
| GTGGCCAC | -0.123 |
| GATATTAC | 0.364 |
| AGTCGGAC | -0.171 |
| AACTAGAA | 0.395 |
| GGTCGGGA | -0.156 |
| CTGAATTA | 0.134 |
| AGTCAAAA | 0.108 |
| ATAATCTC | 0.161 |
| AAGTATAA | 0.142 |
| AGACCAAT | -0.0485 |
| AAATTATG | 0.215 |
| CAACTAAA | 0.249 |
| GCTCGAAC | -0.0353 |
| ACATACTA | 0.361 |
| CACGCTGA | -0.189 |
| AGGAATGC | -0.0829 |
| GACGTATA | 0.212 |
| ATAGTAAG | 0.282 |
| CGTAGTAG | 0.204 |
| CACAGTAG | 0.0684 |
| ACTTTTAA | 0.158 |
| AAAAGGAG | -0.188 |

| Sequence | binding signal [E-score] |
| --- | --- |
| AGCCATAT | 0.162 |
| ATTATGTA | 0.358 |
| GATCTATA | 0.307 |
| TACTAAAA | 0.434 |
| CTACTACA | 0.339 |
| AAATAGTA | 0.42 |
| AAGCTAAG | -0.0658 |
| AAACATAT | 0.316 |
| ATGGTTAC | -0.167 |
| GCTAGAAA | 0.37 |
| GTGTAGAA | 0.292 |
| CTACTAAA | 0.357 |
| AATACATT | 0.252 |
| AACCATCC | -0.0159 |
| GATGGACC | -0.171 |
| ATAGAAAT | 0.337 |
| AAATTCTT | 0.0789 |
| TAAGAGCA | -0.127 |
| CTTTAAAG | 0.0411 |
| TATCTAGA | 0.213 |
| CGTAGCTC | 0.0159 |
| CGTGAACA | 0.0255 |
| ACGCAAAC | 0.106 |
| AAAGTACA | 0.364 |
| TACCAAAA | 0.165 |
| ATAGTTAC | 0.349 |

| Sequence | binding signal [E-score] |
| --- | --- |
| CGACGAGA | -0.0756 |
| CTTCTACC | 0.327 |
| GAGCTCAC | -0.145 |
| ATACCGAT | 0.342 |
| AGATATAA | 0.183 |
| GGATTCAC | -0.0831 |
| GGAGGAAA | -0.0576 |
| CTCTACTA | 0.216 |
| GTATACGA | 0.179 |
| AACTTTGA | -0.0517 |
| ATATAGAT | 0.416 |
| AGTACGAT | 0.134 |
| CATAGTTA | 0.244 |
| CTAGGTCA | -0.0595 |
| CACGTATA | 0.243 |
| AGAACTAG | 0.298 |
| CGTGATAA | 0.124 |
| ATAAATTC | 0.221 |
| GCTGGCAC | -0.181 |
| AACTATTG | 0.378 |
| ACTGGCGG | -0.0567 |
| CCCGTACG | -0.101 |
| CGAGTTAG | 0.0866 |
| AGTCATAC | 0.018 |
| TAATTCCA | 0.213 |
| AGTTCTAT | 0.213 |

| Sequence | binding signal [E-score] |
| --- | --- |
| AGTAGAAG | 0.228 |
| CTTGTTTC | 0.0903 |
| TAGTTTGA | 0.347 |
| ATATACCA | 0.411 |
| GTGTATAA | 0.246 |
| ATAGTTTG | 0.364 |
| AGACTGTC | 0.0207 |
| GAGTAGTA | 0.311 |
| AGCATGTC | 0.0983 |
| ATTTTGAA | 0.162 |
| GTAAAATA | 0.328 |
| GAAATGTC | 0.126 |
| ATTAGCAA | 0.0548 |
| CATAGGGA | -0.158 |
| AACCCAAC | 0.212 |
| ACCTACCT | 0.271 |
| ACGCAGAG | -0.119 |
| CACATCTC | 0.0106 |
| ATATACTA | 0.409 |
| GGGAATGA | -0.0881 |
| AATGCACG | -0.0533 |
| AAGTATAT | 0.348 |
| ACTAACTA | 0.348 |

— article PMC6212790, “How bacterial xenogeneic silencer rok distinguishes foreign from self DNA in its resident genome”
